# Measurements as given in PubChem BioAssay (NCATS).
# Records with an inconclusive call do not appear. Calls of active or inactive are those of the source. Unless noted, calls follow the shape of the dose curve; as a rule, active = well fitted curve in the direction sought with a large enough effect; inconclusive = small, poorly fitted or top-dose-only effect, or another doubt; inactive = no such curve, though single readings can be large; an effect the other way counts as inactive or inconclusive.
# Key:
# [1] = Quantitative High-Throughput drug screen in 47 multiple myeloma cell lines against the NCATS MIPE library collection: XG1_PLB cell viability assay (AID 1919866); also: nearly all actives have a fitted effect of over 35% in size; also: potency is read from the fitted curve at half-maximal effect
# Method in brief: (§1)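 qHTS format: cells plated (500/well), pin-dosed with MIPE 4.0 compounds, kept 48 h at 37 °C. Readout was CellTiter-Glo luminescence, median RLU.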
# [2] = Quantitative High-Throughput drug screen in 47 multiple myeloma cell lines against the NCATS MIPE library collection: VP6_DJ cell viability assay (AID 1919867); also: nearly all actives have a fitted effect of over 40% in size; also: potency is read from the fitted curve at half-maximal effect
# Method in brief: as §1
# [3] = Quantitative High-Throughput drug screen in 47 multiple myeloma cell lines against the NCATS MIPE library collection: UTMC2_PLB cell viability assay (AID 1919868); conditions: CellTiter-Glo ATP luminescence, 48 h; viability (% of DMSO control): at 45.8 µM (top of the series) unless noted; also: nearly all actives have a fitted effect of over 55% in size; also: potency is read from the fitted curve at half-maximal effect
# Method in brief: as §1
# [4] = Quantitative High-Throughput drug screen in 47 multiple myeloma cell lines against the NCATS MIPE library collection: PE2_PLB cell viability assay (AID 1919869); also: nearly all actives have a fitted effect of over 35% in size; also: potency is read from the fitted curve at half-maximal effect
# Method in brief: as §1
# [5] = Quantitative High-Throughput drug screen in 47 multiple myeloma cell lines against the NCATS MIPE library collection: RPMI8226_ATCC cell viability assay (AID 1919871); also: potency is read from the fitted curve at half-maximal effect; nearly all actives have a fitted effect of over 30% in size
# Method in brief: as §1
# [6] = Quantitative High-Throughput drug screen in 47 multiple myeloma cell lines against the NCATS MIPE library collection: OPM2_DSMZ cell viability assay (AID 1919872); also: nearly all actives have a fitted effect of over 30% in size; also: potency is read from the fitted curve at half-maximal effect
# Method in brief: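 We plated 500 myeloma cells per well, pinned in MIPE 4.0 compounds, and incubated for 48 hours at 37C. ATP was then quantified with CellTiter-Glo, with DMSO and media-only wells defining 100% and 0%.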
# [7] = Quantitative High-Throughput drug screen in 47 multiple myeloma cell lines against the NCATS MIPE library collection: KMS11_JCRBsus cell viability assay (AID 1919873); also: nearly all actives have a fitted effect of over 50% in size; also: potency is read from the fitted curve at half-maximal effect
# Method in brief: as §1
# [8] = qHTS drug screen for cell cycle checkpoint inhibitors in PARPi-resistant BRCA-mutant ovarian cancer cell lines. (AID 1963452; calls by dose curve); conditions: PEO1/OlaR viability, CellTiter-Glo luminescence, 96 h, stronger effect = lower value
# Method in brief: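 PEO1, PEO4 and PEO1/OlaR ovarian cancer cells, 600 per well, exposed 96 h at 37C to a dilution series. Viability read by CellTiter-Glo luminescence, normalized to DMSO and empty wells; activity summarized as Z-AUC.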
# [9] = Quantitative High-Throughput drug screen in 47 multiple myeloma cell lines against the NCATS MIPE library collection: PCM6_Riken cell viability assay (AID 1919870); also: nearly all actives have a fitted effect of over 30% in size; also: potency is read from the fitted curve at half-maximal effect
# Method in brief: as §1
# [10] = Quantitative High-Throughput drug screen in 47 multiple myeloma cell lines against the NCATS MIPE library collection: KMS28BM_JCRB cell viability assay (AID 1919874); also: nearly all actives have a fitted effect of over 35% in size; also: potency is read from the fitted curve at half-maximal effect
# Method in brief: as §1
# [11] = qHTS for identification of novel therapeutic agents for treatment of microphthalmiaassociated transcription factor (MiT) renal cell carcinoma (RCC) (AID 1963991; calls by dose curve; also: potency is read from the fitted curve at half-maximal effect); conditions: CellTiter-Glo, 48 h; for z-score: stronger effect = lower value
# Method in brief: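 Curves over 11 concentrations were fitted to CellTiter-Glo luminescence, scaled between empty wells (0%) and DMSO (100%) viability. Cells were UOK109, UOK124 and UOK145 TFE3-fusion RCC lines at 500/well, exposed 48 hours at 37 C.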
# [12] = qHTS profiling for inhibitors of Plasmodium falciparum proliferation (AID 504749); also: nearly all actives have a fitted effect of over 60% in size; also: potency is read from the fitted curve at half-maximal effect;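 as to activity, negative = inhibition: 0% = DMSO vehicle and full inhibition = artemisinin control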; conditions: P. falciparum in erythrocytes, SYBR Green DNA, 72 h
# Method in brief: (§2)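 Quantitative HTS: compounds pinned into medium, infected erythrocytes added (0.3% parasitemia, 2.5% hematocrit), 72 h culture at 37 C under 5% CO2. Saponin/Triton lysis with SYBR Green I, overnight RT, then fluorescence read.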
# 3D7 = test: as above; conditions: P. falciparum in erythrocytes, SYBR Green DNA, 72 h; series mostly up to 28.7 µM
# Method in brief: as §2
# 7G8 = test: as above; conditions: P. falciparum in erythrocytes, SYBR Green DNA, 72 h; series mostly up to 28.7 µM
# Method in brief: as §2
# AA1029 = test: as above; conditions: P. falciparum in erythrocytes, SYBR Green DNA, 72 h; series mostly up to 28.7 µM
# Method in brief: as §2
# AS120 = test: as above; conditions: P. falciparum in erythrocytes, SYBR Green DNA, 72 h; series mostly up to 28.7 µM
# Method in brief: as §2
# ATS189 = test: as above; conditions: P. falciparum in erythrocytes, SYBR Green DNA, 72 h; series mostly up to 28.7 µM
# Method in brief: as §2
# ATS95 = test: as above; conditions: P. falciparum in erythrocytes, SYBR Green DNA, 72 h; series mostly up to 28.7 µM
# Method in brief: as §2
# C2A = test: as above; conditions: P. falciparum in erythrocytes, SYBR Green DNA, 72 h; series mostly up to 28.7 µM
# Method in brief: as §2
# CP185 = test: as above; conditions: P. falciparum in erythrocytes, SYBR Green DNA, 72 h; series mostly up to 28.7 µM
# Method in brief: as §2
# [13] = measured here: PEO1 parental Z-AUC
# [14] = TFE3-RCC UOK109 viability, measured here: UOK109 Z-AUC
# [15] = TFE3-RCC viability, measured here: UOK124 Z-AUC
# [16] = TFE3-RCC viability, measured here: UOK145 Z-AUC
compound,measurement,setting,value
COc1ccc(C(=O)CC2(O)C(=O)Nc3c(Cl)ccc(Cl)c32)cc1 (stereo not drawn),Potency,[1],0.833 µM (active)
same,Potency,[2],2.96 µM (active)
same,Potency,[3],4.18 µM (active)
same,Potency,[4],4.18 µM (active)
same,Potency,[5],2.64 µM (active)
same,Potency,[6],9.35 µM (active)
same,Potency,[7],1.32 µM (active)
same,Z-AUC,[8],-0.119 (inactive)
same,Z-AUC,[8]; [13],-0.455
same,Z-AUC,[8]; measured here: PEO4 Z-AUC,-0.085
CC(O)C1C(=O)N2C(C(=O)O)=C(SC3CNC(C(=O)N(C)C)C3)C(C)C12 (stereo not drawn),Potency,[1],inactive
same,Potency,[2],2.64 µM (active)
same,Potency,[3],inactive
same,Potency,[4],inactive
same,Potency,[9],inactive
same,Potency,[7],inactive
same,Potency,[10],inactive
same,z-score,[11]; [14],0.648
same,z-score,[11]; [15],0.116
same,z-score,[11]; [16],0.637
Nc1ccc(S(=O)(=O)Nc2ncccn2)cc1,Potency,[1],inactive
same,Potency,[2],inactive
same,Potency,[3],inactive
same,Potency,[4],inactive
same,Potency,[9],inactive
same,Potency,[6],inactive
same,Potency,[7],inactive
same,Potency,[10],inactive
same,z-score,[11]; [14],-0.287
same,z-score,[11]; [15],0.624
same,z-score,[11]; [16],-0.336
same,"activity, negative = inhibition","[12]; at 12.8 µM (top of the series), parasite line A",8.9% (inactive)
same,Potency,3D7,inactive
same,Potency,7G8,inactive
same,Potency,AA1029,inactive
same,Potency,AS120,inactive
same,Potency,ATS189,inactive
same,Potency,ATS95,inactive
same,Potency,C2A,inactive
same,Potency,CP185,inactive
CN1CCN(Cc2ccc(NC(=O)Nc3ccc(Oc4cc(NC(=O)C5CC5)ncn4)cc3)cc2C(F)(F)F)CC1,Potency,[1],0.187 µM (active)
same,Potency,[2],0.0935 µM (active)
same,Potency,[3],0.132 µM (active)
same,Potency,[4],0.148 µM (active)
same,Potency,[9],0.105 µM (active)
same,Potency,[6],0.526 µM (active)
same,Potency,[7],0.235 µM (active)
same,Potency,[10],0.209 µM (active)
same,Z-AUC,[8],-1.5 (inactive)
same,Z-AUC,[8]; [13],-2.15
same,Z-AUC,[8]; measured here: PEO4 Z-AUC,-1.93
CC[C@H]1CN2CCc3cc(OC)c(OC)cc3[C@H]2C[C@@H]1C[C@@H]1NCCc2cc(OC)c(OC)cc21,Potency,[1],0.148 µM (active)
same,Potency,[2],0.148 µM (active)
same,Potency,[3],0.187 µM (active)
same,Potency,[4],0.296 µM (active)
same,Potency,[9],0.166 µM (active)
same,Potency,[6],0.418 µM (active)
same,Potency,[7],0.166 µM (active)
same,Potency,[10],0.235 µM (active)
same,Potency,"[11]; TFE3-RCC UOK109 viability, active = Z-AUC below -0.8 in all three lines",0.166 µM (active)
same,z-score,[11]; [14],-1.94
same,z-score,[11]; [15],-1.32
same,z-score,[11]; [16],-3.58
same,Potency,[12]; parasite line A,0.316 µM (active)
same,Potency,[12]; parasite line B,0.282 µM (active)
same,Potency,3D7,0.224 µM (active)
same,Potency,7G8,0.126 µM (active)
same,Potency,AA1029,0.316 µM (active)
same,Potency,AS120,0.316 µM (active)
same,Potency,ATS189,0.708 µM (active)
same,Potency,ATS95,0.282 µM (active)
same,Potency,C2A,0.224 µM (active)
same,Potency,CP185,0.316 µM (active)
c1nc2nc(Nc3ccc(N4CCOCC4)cc3)nc(NC3CCCCC3)c2[nH]1,Potency,[1],1.48 µM (active)
same,Potency,[2],3.32 µM (active)
same,Potency,[3],2.64 µM (active)
same,Potency,[4],3.72 µM (active)
same,Potency,[9],5.9 µM (active)
same,Potency,[6],11.8 µM (active)
same,Potency,[7],5.26 µM (active)
same,Potency,[10],4.18 µM (active)
COc1ccc(C=Cc2cc(OC)c(OC)c(OC)c2)cc1O,Potency,[1],inactive
same,Potency,[2],inactive
same,Potency,[3],inactive
same,Potency,[4],inactive
same,Potency,[9],inactive
same,Potency,[6],inactive
same,Potency,[7],inactive
same,Potency,[10],inactive
O=C(C=Cc1cccnc1)NCCCCC1CCN(C(=O)c2ccccc2)CC1,Potency,[1],0.001 µM (active)
same,Potency,[2],0.0187 µM (active)
same,Potency,[3],0.001 µM (active)
same,Potency,[4],0.0132 µM (active)
same,Potency,[9],0.0264 µM (active)
same,Potency,[5],0.0935 µM (active)
same,Potency,[7],0.0148 µM (active)
same,Potency,[10],0.0833 µM (active)
CC1(C)OC2=C(C(=O)c3ccccc3C2=O)[C@H](NCc2ccccc2)[C@H]1O,Potency,[1],1.48 µM (active)
same,Potency,[2],3.32 µM (active)
same,Potency,[3],2.35 µM (active)
same,Potency,[4],3.32 µM (active)
same,Potency,[9],2.35 µM (active)
same,Potency,[6],8.33 µM (active)
same,Potency,[7],3.72 µM (active)
same,Potency,[10],2.96 µM (active)
CNC(=O)c1cc(Oc2ccc(NC(=O)Nc3cc(C(C)(C)C)nn3-c3ccc4ncccc4c3)c(F)c2)ccn1,Potency,[1],7.43 µM (active)
same,Potency,[2],4.69 µM (active)
same,Potency,[3],4.18 µM (active)
same,Potency,[4],5.26 µM (active)
same,Potency,[9],2.64 µM (active)
same,Potency,[6],18.7 µM (active)
same,Potency,[10],9.35 µM (active)
same,Z-AUC,[8],0.924 (inactive)
same,Z-AUC,[8]; [13],1.09
same,Z-AUC,[8]; measured here: PEO4 Z-AUC,1.19
CC1(C)CC(=O)c2c(C(F)(F)F)nn(-c3ccc(C(N)=O)c(NC4CCC(OC(=O)CN)CC4)c3)c2C1 (stereo not drawn),Potency,[1],0.0833 µM (active)
same,Potency,[2],0.166 µM (active)
same,Potency,[3],0.209 µM (active)
same,Potency,[4],0.209 µM (active)
same,Potency,[9],0.0743 µM (active)
same,Potency,[6],0.296 µM (active)
same,Potency,[7],0.118 µM (active)
same,Potency,[10],0.187 µM (active)
same,Z-AUC,[8],-1.29 (inactive)
same,Z-AUC,[8]; [13],-0.877
same,Z-AUC,[8]; measured here: PEO4 Z-AUC,-0.312
Clc1ccc2ncc(-c3cccc(NC4CNC4)n3)n2c1,Potency,[1],14.8 µM (active)
same,Potency,[2],16.6 µM (active)
same,Potency,[4],16.6 µM (active)
same,Potency,[9],18.7 µM (active)
same,Potency,[5],20.9 µM (active)
same,Potency,[6],23.5 µM (active)
same,Potency,[7],20.9 µM (active)
